RecA intein inh – blocks M. tuberculosis RecA intein splicing | P9WHJ3 | cell-free RecA intein splicing, fluorescence | inhibition, % (test concentration not listed) | 0.75% of 290,000 active | AID 2221; in the data active means inhibition above about 30%;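 further: 0% = vehicle wells and 100% = reference inhibitor control wells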
Mtb betalactam – beta-lactam sensitization of Mtb H37Rv | M. tuberculosis H37Rv growth with meropenem, percent inhibition | inhibition, % at 25 µM | 0.27% of 330,000 active | AID 434955; call rule not given here;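 further: growth measured after seven days incubation then overnight dye step; 0% = bacteria only wells and 100% = bacteria with antibiotic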
Rv3671c protease – Rv3671c (M. tuberculosis) protease inhibition | AID 2606 | inhibition, % at 5.96 µM | 0.048% of 320,000 active; in the data active means inhibition above about 38%;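 further: extracellular domain of Rv3671c used as enzyme; 0% = enzyme with DMSO and 100% = no enzyme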
Target sequence (P9WHR9 whole entry, looked up, the tested form may be a part): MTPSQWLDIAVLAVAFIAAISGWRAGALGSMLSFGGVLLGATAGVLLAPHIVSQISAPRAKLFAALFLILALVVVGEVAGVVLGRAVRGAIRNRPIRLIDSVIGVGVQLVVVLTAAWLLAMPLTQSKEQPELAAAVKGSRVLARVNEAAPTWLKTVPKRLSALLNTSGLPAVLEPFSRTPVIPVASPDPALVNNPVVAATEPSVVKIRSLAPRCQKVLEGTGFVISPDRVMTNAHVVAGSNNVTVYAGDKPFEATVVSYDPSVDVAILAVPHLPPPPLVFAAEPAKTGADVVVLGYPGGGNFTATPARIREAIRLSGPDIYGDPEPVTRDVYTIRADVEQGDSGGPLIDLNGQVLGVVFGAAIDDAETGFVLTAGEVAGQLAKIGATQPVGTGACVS
GDH-TPI counter-1 – inhibits GDH-TPI coupling enzymes, artifact for Mtb FBA screen | inhibition, % at 4.8 µM | 1.2% of 360,000 active | AID 588335 | GDH-TPI coupled enzyme counterscreen, NADH absorbance; in the data active means inhibition above about 30%;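 further: 0% = DMSO wells and 100% = wells lacking the enzyme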
FBA Mtb inh – inhibitors of M. tuberculosis fructose-bisphosphate aldolase. inhibition, % at 1 µM. P9WQA3. purified M. tuberculosis FBA, fluorescence read-out. 2.3% of 360,000 active;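 further: 0% = vehicle and 100% = reference inhibitor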
Mtb UGM inh – blocks M. tuberculosis UGM enzyme | purified UGM, fluorescence polarization probe displacement | inhibition, % at 10 µM | 0.06% of 320,000 active | AID 504406; in the data active means inhibition above about 10%, passing the limit was not always enough
Mtb FBA confirm – Mtb FBA inhibition, confirmed; shares compounds with FBA Mtb inh; purified M. tuberculosis FBA, fluorescence read-out; inhibition, % at 1 µM; 78% of 5,600 active; AID 651616;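 further: 0% = vehicle wells and 100% = reference inhibitor wells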
GDH-TPI counter-2 – inhibits GDH-TPI coupling enzymes, flagging Mtb FBA hits; shares compounds with FBA Mtb inh; GDH-TPI coupled enzyme counterscreen, fluorescence; 81% of 5,600 active; inhibition, % at 1 µM; AID 652141; in the data active means inhibition above about 10%
* = called active by the depositor; i = inactive; · = no result shown; + = active, no number. An excerpt weighted towards active compounds, which were near 4% of everything screened. Unless noted, no stated cut-off is given here; in the data, active means inhibition above about 27%; inactive means the rest.

SMILES	RecA intein inh	Mtb betalactam	Rv3671c protease	GDH-TPI counter-1	FBA Mtb inh	Mtb UGM inh	Mtb FBA confirm	GDH-TPI counter-2
Cc1nc(Nc2ccncc2)c2oc3ccccc3c2n1	0.0	25.5	-4.0	32.8*	35.5*	2.7	160.8*	135.6*
Cc1ccc(-c2nnc(-c3cccs3)o2)cc1	-1.9	3.0	0.9	8.5	54.5*	-0.8	61.3*	48.6*
CCOc1ccc2[nH]c3c(NCCCOC)ncnc3c2c1	2.2	9.1	·	1.5	110.5*	2.1	+	+
CC1=CC(c2ccc(Cl)cc2)n2nc(NC(=O)CCCC(=O)O)nc2N1 (stereo not drawn)	-16.2	-8.1	4.1	1.8	75.0*	-0.8	58.9*	45.1*
Cc1c(O)c2ccccc2n(-c2ccccc2)c1=O	0.4	22.1	0.0	15.7	47.3*	3.1	76.8*	54.1*
Cc1cc(C(=O)NN=C2C3CC4CC(C3)CC2C4)c2ccccc2n1	·	-2.6	-2.3	2.1	0.3	-3.4	·	·
CCC1(OC(=O)CN(C)C)C(=O)OCc2c1cc1n(c2=O)Cc2cc3c(N)cccc3nc2-1 (stereo not drawn)	·	·	·	24.1	53.4*	·	-1.7	-2.2
COc1ccc(/C=C2\CCn3c2nc2ccccc2c3=O)cc1OC	·	3.5	-7.8	9.4	-1.4	0.1	·	·
CCOCCCNC(=S)NCCCNc1nc2c(C)c(C)ccc2cc1C#N	·	·	·	2.2	47.4*	·	110.9*	79.0*
COCCCn1c(SCC(=O)Nc2oc(C)c3c(C)n[nH]c(=O)c23)nc2ccccc2c1=O	-2.5	1.2	3.5	3.5	-2.4	3.3	·	·
Cc1ccc(-c2csc(NC(=O)CN3CC(C)OC(C)C3)n2)cc1 (stereo not drawn)	-1.4	3.4	-3.6	-2.5	42.4*	0.1	87.9*	67.2*
CCOC(=O)C1CCCN(C(=O)c2cc(-c3ccncc3)nc3ccccc23)C1 (stereo not drawn)	·	4.0	0.3	3.1	0.5	1.3	·	·
CCc1[nH]nc2c1C(C(C)C)C(C#N)=C(N)O2 (stereo not drawn)	2.7	10.8	2.7	-0.9	0.1	-0.9	·	·
CCc1nc2ccc(C(=O)NCCCn3ccnc3)cn2c1N(C)Cc1ccc(Cl)cc1	·	·	·	2.7	-0.4	·	·	·
Cc1c(C)c2ccc(OCC(=O)NCCCn3ccnc3)cc2oc1=O	0.6	-0.9	-4.8	12.6	62.0*	0.0	195.3*	138.4*
COc1ccc(CCNc2oc(-c3ccc(C)cc3)nc2C#N)cc1OC	0.7	3.1	4.4	7.9	51.4*	-2.8	70.0*	61.6*
COC(=O)CCCN1C(=O)c2cccc3cccc(c23)C1=O	2.0	41.6	-0.1	6.6	35.3*	0.9	128.8*	111.0*
CCOc1ccc2[nH]c3c(NCCOC)ncnc3c2c1	0.1	5.8	7.8	-1.1	70.6*	-3.1	64.4*	48.3*
CC1=C(C#N)C(c2cccnc2)C2=C(N1)c1ccccc1C2=O (stereo not drawn)	0.2	-6.7	-7.4	-0.6	2.1	0.2	·	·
CCCOc1ccc2c(CC)cc(=O)oc2c1C	-1.1	-1.0	-12.6	18.4	34.6*	0.4	92.0*	79.9*
COc1cc(C2Nc3ccccc3C(=O)N2NS(C)(=O)=O)ccc1O (stereo not drawn)	-1.6	-7.1	10.8	11.9	7.7	5.6	·	·
COC(=O)c1cc2c(s1)-c1ccc(OC)cc1CC2	-6.9	60.2	-5.0	18.4	109.5*	-1.9	106.5*	94.1*
O/N=C(\CN1CCCCC1)c1ccccc1	-2.4	-2.9	-5.8	-0.9	2.2	1.8	·	·
CC1=C(C#N)C(c2cccnc2)C2=C(CCCC2=O)N1 (stereo not drawn)	·	-4.1	-1.8	4.0	33.9*	-0.6	127.5*	99.5*
COC(=O)C(NC(=O)c1ccccc1)C(C)(C)SCc1ccccc1 (stereo not drawn)	·	·	·	-2.2	-4.0	·	·	·
SMILES	RecA intein inh	Mtb betalactam	Rv3671c protease	GDH-TPI counter-1	FBA Mtb inh	Mtb UGM inh	Mtb FBA confirm	GDH-TPI counter-2
CC(=O)OC(C(=O)NCc1ccc2c(c1)OCO2)c1ccccc1Cl (stereo not drawn)	-0.1	-16.0	-7.1	4.3	105.4*	-2.3	120.2*	91.8*
Cc1c(CC(=O)O)c(=O)oc2c(C)c(OCc3c(F)cccc3Cl)ccc12	-1.6	-1.8	·	12.1	43.8*	-0.1	75.7*	67.2*
CCNC(=O)C1(C)CCCN1C(=O)c1ccc(F)c(Cl)c1 (stereo not drawn)	·	·	·	-1.8	-0.2	·	·	·
COCCCNc1ccn2nc(-c3ccc(Cl)cc3)cc2n1	·	·	·	13.7	33.5*	·	86.7*	76.2*
COc1ccc(-c2nc3ccccn3c2NC2CCCCC2)cc1SC1CCCCC1	21.1	50.2	1.4	5.8	44.4*	-3.4	132.4*	115.4*
Cc1c(N=Cc2c(O)n(Cc3ccccc3)c(=O)[nH]c2=O)c(=O)n(-c2ccccc2)n1C	·	0.3	0.9	16.8	-2.8	-1.1	·	·
CCc1cc(=O)oc2c(C)c(OCC(=O)NCC3CCC(C(=O)O)CC3)ccc12 (stereo not drawn)	2.3	-8.2	-3.7	16.7	14.6	0.0	·	·
c1csc(CNc2nc(Oc3ccncc3)c3sccc3n2)c1	·	·	·	4.9	43.0*	·	64.5*	50.6*
Cn1cc(-c2nnnn2-c2ccccc2)c(=O)c2ccccc21	-1.6	0.5	7.4	5.5	-0.5	1.1	·	·
COc1cccc(C(=O)Nc2ccc3c(C)cc(=O)oc3c2)c1	-0.3	0.1	·	14.0	3.0	-3.3	·	·
O=C(Nc1ccc2oc(-c3cccnc3)nc2c1)c1cccnc1	·	6.1	6.2	-2.1	5.8	2.4	·	·
COC(=O)CSc1nc(N)c2c3c(sc2n1)CCCC3	-2.7	91.2	2.7	0.0	4.3	0.1	·	·
CN1CCN(CCCNC(=O)c2ccc(/C=C3\Oc4ccccc4N(Cc4ccccc4F)C3=O)cc2)CC1	-53.9	40.9	-76.5	17.4	54.9*	-0.6	-0.6	-3.7
O=C1CCC(C(=O)OCC(=O)Nc2ccc(Cl)cc2C(F)(F)F)=NN1	·	-2.9	-7.8	-3.9	-1.9	4.1	·	·
C[C@@H]1CCCCO[C@@H](CN(C)Cc2ccc3c(c2)OCO3)[C@@H](C)CN([C@H](C)CO)C(=O)c2cc(NS(=O)(=O)c3ccccc3)ccc2O1	·	·	·	-1.0	3.6	·	·	·
CO/N=C(/CNC(=O)c1ccccc1Cl)c1ccc(Cl)cc1	1.7	61.2	2.4	4.7	3.6	0.5	·	·
CCCN1C=CC(=C/C=C(\C#N)C(=O)OCC)C=C1	-10.1	-0.9	-22.9	·	·	-5.7	·	·
COc1ccc2nc3sc(C(=O)NCc4cccs4)c(N)c3cc2c1	0.1	-0.7	-5.8	·	·	0.6	·	·
C=C(C)COc1ccc2c(CC)cc(=O)oc2c1C	-0.3	7.6	-4.5	11.3	20.9	-0.1	·	·
Cc1coc2cc3oc(=O)cc(C)c3cc12	-1.7	4.5	-3.5	21.7	19.6	1.4	·	·
O=C(Nc1ccc2oc(-c3cccnc3)nc2c1)c1ccco1	-1.3	-14.6	-8.0	3.8	29.4*	-2.7	-2.2	-6.3
CCOc1ccc(S(=O)(=O)N(CC)CC)cc1NS(=O)(=O)c1ccc(F)c(F)c1F	-3.3	-3.8	1.2	0.4	6.2	0.6	·	·
Nc1nc(-c2ccccc2)[nH]c(=O)c1N	-15.2	-1.6	7.8	15.6	29.2*	-2.4	72.0*	52.7*
COC(=O)c1cccc(Cn2c(Cl)c(/C=N/Nc3ccccc3C)sc2=O)c1	11.9	-0.9	-2.9	16.5	-2.0	3.8	·	·

Assay outcomes as filed in PubChem BioAssay.
